Records with an inconclusive call do not appear. Calls of active or inactive are those of the source. Calls follow the shape of the dose curve; as a rule, active = well fitted curve in the direction sought with a large enough effect; inconclusive = small, poorly fitted or top-dose-only effect, or another doubt; inactive = no such curve, though single readings can be large or run the other way.
Each molecule was assayed against Protein phosphatase 1D (Homo sapiens) (UniProt O15297) (assay: Rhodamine-PBP qHTS Assay for Modulators of WT P53-Induced Phosphatase 1 (WIP1) (AID 1347425)). Details: recombinant WIP1, Rhodamine-PBP phosphate fluorescence, real-time; series mostly up to 57.5 µM.
Chain of Protein phosphatase 1D (Homo sapiens) (O15297 whole entry, looked up): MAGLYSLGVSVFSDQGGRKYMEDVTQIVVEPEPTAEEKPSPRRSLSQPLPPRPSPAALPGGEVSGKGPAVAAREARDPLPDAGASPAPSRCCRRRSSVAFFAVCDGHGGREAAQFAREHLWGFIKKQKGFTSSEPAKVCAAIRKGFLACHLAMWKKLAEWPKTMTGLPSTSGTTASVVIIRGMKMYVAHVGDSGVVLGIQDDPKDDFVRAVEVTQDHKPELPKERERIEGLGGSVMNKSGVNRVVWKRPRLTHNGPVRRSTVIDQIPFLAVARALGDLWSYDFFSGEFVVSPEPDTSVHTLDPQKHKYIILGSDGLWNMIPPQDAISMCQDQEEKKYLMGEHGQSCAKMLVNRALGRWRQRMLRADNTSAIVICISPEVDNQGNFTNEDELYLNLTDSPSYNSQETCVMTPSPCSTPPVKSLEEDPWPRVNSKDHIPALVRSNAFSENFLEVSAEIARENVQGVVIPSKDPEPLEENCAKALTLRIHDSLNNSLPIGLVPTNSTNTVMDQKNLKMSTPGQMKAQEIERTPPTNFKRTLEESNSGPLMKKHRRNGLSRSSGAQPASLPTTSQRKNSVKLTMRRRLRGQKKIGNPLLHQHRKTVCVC
Source text: Assay Provider (PI): Nathan Coussens Ph.D.
National Center for Advancing Translational Sciences (NCATS), Rockville, MD
National Institute of Health (NIH), Bethesda, Maryland
WT P53-Induced Phosphatase 1 (WIP1) is a member of the magnesium-dependent serine/threonine protein phosphatase (PPM) family and is induced by P53 in response to DNA damage. In several human cancers, the WIP1 protein is overexpressed, which is generally associated with a worse prognosis. Although WIP1 is an attractive therapeutic target, no potent, selective, and bioactive small-molecule modulator with favorable pharmacokinetics has been reported. Phosphatase enzymes are among the most challenging targets for small molecules because of the difficulty of achieving both modulator selectivity and bioavailability. Another major obstacle has been the availability of robust and physiologically relevant phosphatase assays that are suitable for high-throughput screening.
Here, we describe two orthogonal biochemical WIP1 activity assays that utilize phosphopeptides from native WIP1 substrates. We optimized a RapidFire MS assay to quantify the enzymatically dephosphorylated peptide reaction product in a 384-well format. Additionally, a redshifted Rhodamine-PBP fluorescence assay was optimized in a 1,536-well format to enable real-time WIP1 activity measurements through the detection of the orthogonal reaction product, Pi. We validated these two optimized assays by quantitative high-throughput screening against the National Center for Advancing Translational Sciences (NCATS) Pharmaceutical Collection and used secondary assays to confirm and evaluate inhibitors identified in the primary screen.
SEQUENCE No. (e.g., 1, 2, 3, etc.); […] (e.g., Cells, Incubation, Reagent, etc.); VALUE; DESCRIPTION
1; Reagent; 3 uL; WIP1 (6.7 nM), Rh-PBP (13.3 uM), columns 1-48
3; Library Compounds; 23 nL; NCATS Pharmaceutical Collection, column 5-48
4; Control Compounds; DMSO in column 2, GSK2830371 (57.5 uM, final) in 3-fold serial dilutions in column 3, GSK2830371 (1.15 uM, final) in column 4
5; Time; 1 hr; incubation
6; Detection; fluorescence (f0); ViewLux, excitation filter = 525 nm, emission filter = 598 nm
7; Reagent; 1 uL; VEPP-pS-QETFS (40 uM), columns 2-48
8; Detection; fluorescence (f1); ViewLux, excitation filter = 525 nm, emission filter = 598 nm
NOTES (numbers refer to sequence above)
1 & 2; Black medium binding Greiner 1536-well plates (# 789176-F); assay buffer: 50 mM Tris-HCl pH 7.5, 30 mM MgCl2, 1mM TCEP, 0.1 mM EGTA, 75 ug/mL BSA; dispensed with a BioRaptr liquid handler (Beckman Coulter).
3 & 4; Kalypsys pintool (equipped with 1536 pinhead, Wako USA) transfer. Tip wash sequence: DMSO, methanol, 3 sec vacuum dry.
5; Room temperature incubation.
7; VEPPL-pS-QETFS in assay buffer dispensed with a BioRaptr; final reaction conditions: 5 nM WIP1, 10 uM VEPPL-pS-QETFS, 10 uM Rh-PBP, 50 mM Tris-HCl pH 7.5, 30 mM MgCl2, 1 mM TCEP, 0.1 mM EGTA, 75 ug/mL BSA.
8; Measurement taken at 1 min intervals for 11 min. Delta readout = f1 - f0.

Structure (SMILES)	outcome
O[C@@H](CNC[C@H](O)[C@H]1CCc2cc(F)ccc2O1)[C@@H]1CCc2cc(F)ccc2O1	inactive
CN(C)CCc1c[nH]c2ccc(CS(=O)(=O)N3CCCC3)cc12	inactive
N=C(N)c1ccc(OCCCCCOc2ccc(C(=N)N)cc2)cc1	inactive
Cc1ccnc2c1NC(=O)c1cccnc1N2C1CC1	inactive
CNC(=O)c1cc(Oc2ccc(NC(=O)Nc3ccc(Cl)c(C(F)(F)F)c3)cc2)ccn1	inactive
CN(C)c1ccc(C(=C2C=CC(=[N+](C)C)C=C2)c2ccc(N(C)C)cc2)cc1	inactive
O=C(O)c1cccnc1	inactive
O=P(O)(O)C(O)(Cc1cccnc1)P(=O)(O)O	inactive
CNNCc1ccc(C(=O)NC(C)C)cc1	inactive
C#CCN[C@@H]1CCc2ccccc21	inactive
COc1ccc(C(=O)CC(=O)c2ccc(C(C)(C)C)cc2)cc1	inactive
C[C@@H]1CN(c2c(F)c(N)c3c(=O)c(C(=O)O)cn(C4CC4)c3c2F)C[C@H](C)N1	inactive
COCCCOc1cc(C[C@@H](C[C@H](N)[C@@H](O)C[C@H](C(=O)NCC(C)(C)C(N)=O)C(C)C)C(C)C)ccc1OC	inactive
CN1CCCC(n2nc(Cc3ccc(Cl)cc3)c3ccccc3c2=O)CC1 (stereo not given)	inactive
C[C@@H](NCCCc1cccc(C(F)(F)F)c1)c1cccc2ccccc12	inactive
CNC1CCCN(c2c(F)cc3c(=O)c(C(=O)O)cn(C4CC4)c3c2OC)C1 (stereo not given)	inactive
CCC(=O)O[C@]1(C(=O)CCl)[C@@H](C)C[C@H]2[C@@H]3CCC4=CC(=O)C=C[C@]4(C)[C@@]3(F)[C@@H](O)C[C@@]21C	inactive
CCN[C@H]1C[C@H](C)S(=O)(=O)c2sc(S(N)(=O)=O)cc21	inactive
COC(=O)Nc1nc2ccc(C(=O)c3ccccc3)cc2[nH]1	inactive
O=NN(CCCl)C(=O)NC1CCCCC1	inactive

Structure (SMILES)	outcome
CC(C)C[C@H](NC(=O)[C@H](CCc1ccccc1)NC(=O)CN1CCOCC1)C(=O)N[C@@H](Cc1ccccc1)C(=O)N[C@@H](CC(C)C)C(=O)[C@@]1(C)CO1	inactive
CCCc1cc(C(N)=S)ccn1	inactive
COC(c1ccccc1)(c1ccccc1)[C@H](Oc1nc(C)cc(C)n1)C(=O)O	inactive
CCn1cc(C(=O)O)c(=O)c2cc(F)c(N3CCN(C)CC3)cc21	inactive
CC(C)(C)NC(=O)[C@H]1CC[C@H]2[C@@H]3CC[C@H]4NC(=O)C=C[C@]4(C)[C@H]3CC[C@]12C	inactive
CCCCCCNC(=O)n1cc(F)c(=O)[nH]c1=O	inactive
CC(=O)[C@H]1CC[C@H]2[C@@H]3CC=C4C[C@@H](O)CC[C@]4(C)[C@H]3CC[C@]12C	inactive
CC(C)(C)C(=O)OCOP(=O)(COCCn1cnc2c(N)ncnc21)OCOC(=O)C(C)(C)C	inactive
COc1cc([C@@H]2c3cc4c(cc3[C@H](O)[C@H]3COC(=O)[C@H]23)OCO4)cc(OC)c1OC	inactive
O=c1cc(O)c(Cl)c[nH]1	inactive
CN1CCN(c2c(F)cc3c(=O)c(C(=O)O)cn4c3c2OCN4C)CC1	inactive
Cc1cccc(N(C)C(=S)Oc2ccc3ccccc3c2)c1	inactive
CC(C)Cn1cnc2c(N)nc3ccccc3c21	inactive
Cc1ncc([N+](=O)[O-])n1CCO	inactive
Cc1nnc(NS(=O)(=O)c2ccc(N)cc2)s1	inactive
Nc1ccc(S(=O)(=O)Nc2ccccn2)cc1	inactive
O=S(=O)(c1cccc2cnccc12)N1CCCNCC1	inactive
CC(C)(Sc1cc(C(C)(C)C)c(O)c(C(C)(C)C)c1)Sc1cc(C(C)(C)C)c(O)c(C(C)(C)C)c1	inactive
Nc1nc(N)nc(-c2cc(Cl)ccc2Cl)n1	inactive
CCOCC(O)COc1ccc(NC(=O)CC[S+](C)C)cc1 (stereo not given)	inactive

From PubChem BioAssay (NCATS)
